# LmPK inh – qHTS Assay for Inhibitors of Leishmania Mexicana Pyruvate Kinase (LmPK); purified LmPK, Kinase-Glo ATP luminescence, 1 h; Potency, µM (highest dose often 57.5 µM), inactives show top-dose activity change, negative = inhibition, usual class: inhibitors; actives 0.37% (n = 290,000); AID 1721, 2009; note: potency is the fitted concentration of half-maximal effect; % is set by controls: 0 for no effect and ±100 for the full control effect
# Target sequence (Q27686 whole entry, looked up): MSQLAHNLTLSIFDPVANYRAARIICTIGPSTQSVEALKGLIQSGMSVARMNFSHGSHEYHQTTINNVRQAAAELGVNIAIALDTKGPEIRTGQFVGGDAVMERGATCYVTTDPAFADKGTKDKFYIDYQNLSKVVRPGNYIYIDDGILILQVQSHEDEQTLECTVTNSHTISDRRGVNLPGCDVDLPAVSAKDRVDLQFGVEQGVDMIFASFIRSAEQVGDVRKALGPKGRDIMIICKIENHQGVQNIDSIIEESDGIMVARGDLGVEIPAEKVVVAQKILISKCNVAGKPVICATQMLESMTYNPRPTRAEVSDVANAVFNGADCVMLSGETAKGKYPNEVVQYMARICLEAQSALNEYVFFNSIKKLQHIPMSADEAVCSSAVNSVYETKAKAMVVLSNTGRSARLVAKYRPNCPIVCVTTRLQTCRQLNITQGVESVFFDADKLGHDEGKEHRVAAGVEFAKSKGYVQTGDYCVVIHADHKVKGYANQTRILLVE
#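 0.1 nM LmPK, 0.5 mM PEP, 0.1 mM ADP; 50 mM imidazole pH 7.2, 7 mM MgCl2, 50 mM KCl; 1 h RT. Kinase-Glo luminescence readout, normalized to no-enzyme (full inhibition) and uninhibited wells.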
# FBPA Giardia inh – qHTS Assay for Inhibitors of Fructose-1,6-bisphosphate Aldolase from Giardia Lamblia; A8B2U2; purified Giardia FBPA; actives 0.71% (n = 290,000); Potency, µM (series often up to 59.6 µM), for inactives: top-dose activity, negative = inhibition, most hits filed as inhibitors; AID 2451, 2010; note: potency is the fitted concentration of half-maximal effect; % is set by controls: 0 for no effect and ±100 for the full control effect; nearly all actives have a fitted effect of over 55% in size
#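 40 nM FBPA preincubated 10 min at RT with compound (up to 57.5 uM final), then substrate plus GAPDH/TPI/NAD/arsenate coupling and diaphorase/resazurin added. Fluorescence read after 20 min at RT, 525/598 nm.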
# Sm TGR block – qHTS Assay for the Inhibitors of Schistosoma Mansoni Peroxiredoxins; actives 3% (n = 360,000); AID 485364, 2010; Potency, µM (highest dose often 114 µM), without a hit: at the top dose activity change, negative = inhibition, actives largely listed as inhibitors; purified TGR, DTNB reduction, TNB absorbance 405 nm; Schistosoma mansoni thioredoxin glutathione reductase (TGR), Q962Y6; note: potency is the fitted concentration of half-maximal effect; % is set by controls: 0 for no effect and ±100 for the full control effect; nearly all actives have a fitted effect of over 60% in size
#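 Kinetic colorimetric format: TGR-catalysed, NADPH-driven DTNB reduction monitored via TNB absorbance. Enzyme dispensed at 20 nM; compound exposure 15 min at room temperature before reaction start.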
# Tb PYK inh – qHTS of Trypanosoma Brucei Inhibitors | pyruvate kinase (Trypanosoma brucei), Q57TT1 | TbPYK enzyme, Kinase-Glo Plus ATP luminescence, 45 min | Potency, µM (series often up to 76.8 µM), inactives show at the top dose activity, negative = inhibition, actives largely listed as inhibitors | actives 0.12% (n = 410,000) | AID 624173, 2012; note: potency is the fitted concentration of half-maximal effect; % is set by controls: 0 for no effect and ±100 for the full control effect; nearly all actives have a fitted effect of over 50% in size
#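 ADP (130 uM final) triggers the TbPYK reaction after compound addition; incubation is 45 min at room temperature. Kinase-Glo Plus is then added and luminescence imaged. Normalized data are fitted to concentration-effect curves.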
# Cycloheximide cs – Cycloheximide Counterscreen for Small Molecule Inhibitors of Shiga Toxin; cell reporter, cycloheximide protein synthesis inhibition counterscreen; max response, %; actives 12% (n = 300,000); in the data active = max response mostly above about 13%, no sharp cut-off; inactive = mostly below about 14%; note: read at 38.3 µM for the half of the compounds with a filed dose; 0% is about no effect
# Shiga toxin inh – A qHTS for Small Molecule Inhibitors of Shiga Toxin; inhibition, % at 38.7 µM; Vero cells, Shiga toxin protein synthesis inhibition reporter; actives 9.2% (n = 290,000); in the data active = inhibition mostly above about 28%, no sharp cut-off; inactive = mostly below about 43%; note: 0% is about no effect
# * marks the source's active call; other numbers are inactive results; u = inconclusive; x = no result given; + = active, no number; [ ] = dose if it differs, or a comment. The sample as a whole holds a higher share of hits than the screen did. Unless noted, calls come from the whole dose curve; as a rule, active = well fitted curve in the direction sought with a large enough effect; inconclusive = small, poorly fitted or top-dose-only effect, or another doubt; inactive = no such curve, though single readings can be large; an effect the other way counts as inactive or inconclusive.
SMILES,LmPK inh,FBPA Giardia inh,Sm TGR block,Tb PYK inh,Cycloheximide cs,Shiga toxin inh
O=C(CSc1ccc2c(c1)OCCO2)NCc1ccco1,4%,-7%,20µM*,-7%,5,-2
O=C(c1ccccc1)c1ccc2nc(-c3ccc(NC(=O)c4ccccc4F)cc3)[nH]c2c1,2%,2%,0%,-6%,12,34*
CC(=O)N1CCN(c2nc(CC(C)C)c3c(c2C#N)CCC3)CC1,3%,-1%,-11%,0%,-3,-24
O=C(Nc1ccc(F)cc1F)C1CCN(S(=O)(=O)c2ccc3[nH]c(=O)ccc3c2)CC1,x,x,5%,-7%,x,x
Brc1ccc(Nc2c3c(nc4nncn24)CCC3)cc1,x,x,35µM*,-7%,x,x
CNC(=O)CSc1nnc(-c2ccco2)n1-c1ccccc1,1%,6%,-1%,-13%,-4,1
CC(C)COC(=O)Cn1nnc2sc(-c3ccccc3)cc2c1=O,x,x,3%,-2%,x,x
O=C(Cn1cncn1)NCc1cc(F)ccc1F,8%,3%,5%,2%,1,-6
Cc1nn(CCOc2ccccc2)c(=O)n1-c1ccccc1,-1%,3%,8%,0%,29*,38*
COc1cccc(NC(=O)c2oc3ccccc3c2NC(=O)c2ccc(OC(C)C)cc2)c1,x,x,5%,0%,x,x
CCc1ccc(CN2CCCC(CCC(=O)N3CCN(c4ccccn4)CC3)C2)o1 (centres undefined),8%,-5%,u,1%,-1,18
Cc1ccc(-c2onc3ccc(C=O)cc23)cc1,-7%,-3%,45µM*,-3%,59*,99*
O=C1CCN(CCc2ccccc2)CCN1CCSc1ccccc1,-6%,-12%,-11%,0%,23*,27
O=C(COc1ccc(Cl)cc1)Nc1ncccn1,-9%,1%,1%,-1%,34*,35*
CC(C)(C)NC(=O)[C@@H]1CN(Cc2cccnc2)CCN1C[C@@H](O)C[C@@H](Cc1ccccc1)C(=O)N[C@H]1c2ccccc2C[C@H]1O,x,x,x,4%,x,x
CC(Sc1nnc(Nc2ccccc2)s1)C(=O)Nc1nc(-c2ccccc2)cs1 (centres undefined),-1%,-3%,0%,-7%,16,46
c1ccc2nc3ccccc3nc2c1,-3%,0%,0%,1%,7,44
COc1ccc(C2=NCC(=O)N(CC(=O)NCc3ccco3)c3sc4c(c32)CCCC4)cc1OC,7%,2%,22µM*,6%,1,-3
CC(C)(N=NC(C)(C)C(=N)N)C(=N)N,x,5%,x,x,x,x
CCC(C)c1ccc(NC(=O)Nc2cccnc2)cc1 (centres undefined),-2%,15%,2%,-9%,80*,76*
O=C(NCc1ccco1)c1ccc2sc([C@H]3C[C@H](O)[C@@H](CO)O3)nc2c1,x,x,x,2%,x,x
CC(=O)c1ccc(N2CCN(c3ncccn3)CC2)cc1,0%,10%,-4%,-2%,29*,48
O=C(Nc1ncccc1Cl)C1COc2ccccc2O1 (centres undefined),-3%,-1%,-1%,8%,53*,161*
C=CCN1C(=O)/C(=C\c2ccc(Oc3nc(N4CCOCC4)nc(N4CCOCC4)n3)c(OC)c2)SC1=S,8%,7%,3%,7%,5,12
Cc1c(N/C=C(\Cl)C(=O)C(F)(F)F)c(=O)n(-c2ccccc2)n1C,12%,-25%,14µM*,-2%,-4,-2
SMILES,LmPK inh,FBPA Giardia inh,Sm TGR block,Tb PYK inh,Cycloheximide cs,Shiga toxin inh
O=C1O/C(=C/c2ccccc2)c2ccccc21,-7%,-1%,15%,-1%,65*,+
CSCCC(NC(=O)c1ccco1)C(=O)NCC1CCCO1 (centres undefined),x,x,-14%,1%,x,x
Cc1cccc(CC(C)NC(=O)CCc2nnc(-c3ccccc3)o2)n1 (centres undefined),-6%,9%,-20%,-4%,13*,22
COCCn1c(C)cc(C2=NNC(=Nc3ccccc3)SC2)c1C,-27%,-9%,-2%,u,23*,34
Cc1ccc(S(=O)(=O)c2nnn3c2nc(NCc2ccccc2Cl)c2sccc23)cc1,x,x,1%,-5%,x,x
CCOC(=O)C1=C(CN(CC)Cc2ccccc2)NC(=O)NC1c1ccc(OC(C)C)cc1 (centres undefined),x,x,7%,-3%,x,x

# Compound activity deposited in PubChem BioAssay by National Center for Advancing Translational Sciences (NCATS).
